Source: PubChem
This is a sample that favours compounds with a hit; in the whole collection about 0.9% have one here.
BJeLR viability – lowers viability of BJeLR cells. AID 2275. hit rate 0.64% among 30,000. viability loss activity score, % (no concentration beside the values). BJeLR fibroblasts viability, CellTiterGlo ATP luminescence, 48 h; HRASV12, hTERT and SV40 LT/ST transformed; in the data active = viability loss activity score above about 50%;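 also: higher score means fewer live cells and less ATP luminescence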
A1 inh – inhibitors of A1. hit rate 0.51% among 21,000. caspase activation, % (concentration not given with the values). AID 2241. MEF A1-2A-BIM cells, caspase-Glo luminescence, 3 h; percent of clofoctol signal, DMSO as zero;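 active = most replicate scores above 10, or exactly half above 10 with mean activity above 10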;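 also: effector caspase 3 and 7 activity cleaving a DEVD luciferin substrate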
The depositor's hits bear a star.

How did O=C(Cn1cnc2c(nnn2-c2cccc(Cl)c2)c1=O)NC1CCCCC1 do in these assays?
BJeLR viability: 0.9; A1 inh: 1.6

How did COc1ccccc1C1CC(=O)Nc2cc3c(cc21)CCC3 (configuration not stated) do in these assays?
BJeLR viability: 50.5*

Results for CC1CCN(C(=O)c2ccc3c(SCC(=O)O)c4c(nc3c2)CCCC4)CC1 ?
BJeLR viability: 5.2

What do the screens show for `Cc1[nH]c2ccccc2c1Sc1ccccc1`?
BJeLR viability: 1.0; A1 inh: 10.5*

What do the screens show for `CCN1CSC(=S)N(Cc2ccccc2)C1`?
BJeLR viability: 53.6*; A1 inh: -0.8

Results for N#CCSc1nc2cc(C(=O)NCc3ccccc3)ccc2c(=O)n1CCc1ccccc1 ?
BJeLR viability: 0.6; A1 inh: 21.7*

Results for CCN1CNC(=S)N(c2ccccc2)C1 ?
BJeLR viability: 3.9; A1 inh: 0.3

How did Cc1c(/C=C2\SC(c3ccccc3)=NC2=O)c(=O)n(-c2ccccc2)n1C do in these assays?
BJeLR viability: 4.2; A1 inh: 1.0

What do the screens show for `O=C(CCCCn1c(=O)[nH]c2ccsc2c1=O)N1CCCCC1`?
BJeLR viability: -7.1

How did Cc1c(Cc2ccccc2)c(Cl)n2c(nc3ccccc32)c1C#N do in these assays?
BJeLR viability: 63.9*; A1 inh: 1.7

How did O=C1C(c2c(O)[nH]c3ccccc23)=Nc2ccccc21 do in these assays?
BJeLR viability: 5.9; A1 inh: -2.3

How did CC1(C)CC(=O)c2c(SCCOC(=O)c3ccccc3Cl)sc(C#N)c2C1 do in these assays?
BJeLR viability: -0.8; A1 inh: -1.0

Results for Cc1[nH]c2ccccc2c1C(c1c(C)[nH]c2ccccc12)C(C)C ?
BJeLR viability: -1.7; A1 inh: -0.2

How did O=C1c2ccccc2-[n+]2ccc3c([nH]c4ccccc43)c21 do in these assays?
BJeLR viability: 130.1*; A1 inh: -1.3

What do the screens show for `COc1cc(C2c3c(cc(OC)c(O)c3O)CC(CO)C2CO[C@@H]2O[C@H](C(=O)O)[C@@H](O)[C@H](O)[C@H]2O)cc(OC)c1O` (some centres not stated)?
BJeLR viability: -5.5; A1 inh: 0.2

What do the screens show for `Cn1c(SCC(=O)c2ccccc2)nnc1C(F)(F)F`?
BJeLR viability: 1.1; A1 inh: 0.4

Results for COc1ccccc1C1CC(=O)NC(C)=C1C(=O)OC1CCCC1 (configuration not stated) ?
BJeLR viability: -0.2

How did CCOC(=O)N1CCN(S(=O)(=O)c2cc(OC)ccc2OC)CC1 do in these assays?
BJeLR viability: 0.1

What do the screens show for `COc1cccc2c1C(=O)c1ccc3c(c1C2=O)C(=O)CC(C)(O)C3` (configuration not stated)?
BJeLR viability: 0.0; A1 inh: -1.1

What do the screens show for `O=c1[nH]snc1N1CCCCC1`?
BJeLR viability: 11.9; A1 inh: 1.1

What do the screens show for `COc1ccc2nc3c(cc2c1)c(=O)n(C)c(=O)n3C`?
BJeLR viability: -4.2; A1 inh: -0.6

How did CCc1nnc(NC(=O)c2ccc(N3C(=O)C4C5C=CC(C5)C4C3=O)cc2)s1 (configuration not stated) do in these assays?
BJeLR viability: -3.8; A1 inh: 0.3

What do the screens show for `CC1CCC(C(=O)NC(Cc2c[nH]c3ccccc23)C(=O)NCc2cccnc2)CC1` (configuration not stated)?
BJeLR viability: -2.2

Results for CSC(SC)=C(C#N)C(=O)c1cccc(C(F)(F)F)c1 ?
BJeLR viability: inconclusive; A1 inh: 47.7*

How did Cc1cc(C)c(C#N)c(SCc2ccccc2)n1 do in these assays?
BJeLR viability: -9.9; A1 inh: 0.3

What do the screens show for `CN1C(=O)[C@@]2(Cc3ccccc3)SSS[C@]1(CO)C(=O)N2C`?
BJeLR viability: 87.1*; A1 inh: 31.1*
